Screening results (PubChem BioAssay)
The sample as a whole holds a higher share of hits than the screen did.
NS1 inh: inhibitors of influenza NS1 protein function; actives 0.4% (n = 270,000); Potency, µM (highest dose often 46.1 µM), inactives show at the highest dose activity, positive = more growth; calls by dose curve; note: actives are rising curves; nearly all actives have a fitted effect of over 50% in size
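A cell-based growth assay was used: compounds that relieve NS1-induced slow growth of budding yeast raise OD600. Assay medium was yeast nitrogen base with ammonium sulphate and -URA supplement, pH 6.0, with 2% galactose.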
Cruzain noTriton: inhibitors of Trypanosoma cruzi cruzain without detergent; purified cruzain, Z-FR-AMC fluorescence, no detergent; P25779; actives 2.3% (n = 200,000); Potency, µM, for inactives: max response, negative = inhibition, usual class: inhibitors; AID 1476;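 note: plate controls were enzyme without inhibitor for no effect and buffer without enzyme for full effect; nearly all actives have a fitted effect of over 40% in size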
Target sequence (P25779 123-467 limits assumed): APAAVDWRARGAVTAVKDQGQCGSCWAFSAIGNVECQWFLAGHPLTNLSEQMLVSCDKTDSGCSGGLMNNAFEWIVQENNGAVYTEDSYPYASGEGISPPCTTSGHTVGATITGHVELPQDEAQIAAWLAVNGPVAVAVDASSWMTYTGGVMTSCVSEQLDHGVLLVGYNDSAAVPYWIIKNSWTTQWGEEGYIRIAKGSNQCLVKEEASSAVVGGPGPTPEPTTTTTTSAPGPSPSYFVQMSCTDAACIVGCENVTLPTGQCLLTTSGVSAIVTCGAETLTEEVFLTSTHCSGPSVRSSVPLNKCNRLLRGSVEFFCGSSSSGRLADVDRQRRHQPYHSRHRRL
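Purified cruzain at 1.5 nM, pre-incubated 15 min with compound at room temperature in 100 mM sodium acetate pH 5.5, 5 mM DTT, 0.00005% Triton X-100. Reaction started with 2 uM Z-FR-AMC; AMC fluorescence increase over 60 s gives rate.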
Cruzain inh Det: inhibitors of Trypanosoma cruzi cruzain with detergent; P25779; purified cruzain, Z-FR-AMC fluorescence, 0.01% Triton; Potency, µM, without a hit: max response, negative = inhibition, hits mostly inhibitors; actives 0.43% (n = 200,000); AID 1478;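 note: plate controls were neutral wells for no effect and buffer without enzyme for full effect; nearly all actives have a fitted effect of over 40% in size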
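In this qHTS format, compounds are incubated with 1.5 nM cruzain for 15 min at room temperature before 2 uM Z-FR-AMC is added. Release of AMC is followed at 360/450 nm, and progress is taken as the 60 s fluorescence difference.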
* hit, by the source's call; ? = inconclusive; / = no result given. Unless noted, calls come from the whole dose curve; as a rule, active = well fitted curve in the direction sought with a large enough effect; inconclusive = small, poorly fitted or top-dose-only effect, or another doubt; inactive = no such curve, though single readings can be large; an effect the other way counts as inactive or inconclusive. Potency is the fitted concentration of half-maximal effect.

SMILES | NS1 inh | Cruzain noTriton | Cruzain inh Det
Cc1cccc(C2=N[C@@H](CC(C)C)CO2)c1 | / | -3% | 2%
CC1(C)Cc2c(C#N)c(N3CCCC3)nc(-c3ccco3)c2CO1 | -60% | ? | -4%
Cc1ccccc1CN1C2=NCCN2C(=O)C2=C1CCN(Cc1ccccc1)C2 | 6% | 2% | 2%
CCN1CCN(C(c2cccc(OC)c2)c2c(O)cc(C)n(Cc3ccco3)c2=O)CC1 (stereo not drawn) | / | ? | 2%
COc1ccc(C2=C(C)C(=O)N(Cc3ccc(C(=O)NC(C)c4ccccc4)cc3)S2(=O)=O)cc1 (stereo not drawn) | / | 16µM* | -10%
CC1=C(C(=O)Nc2cccnc2)C(c2ccccc2)n2nc(-c3ccc(O)cc3)nc2N1 (stereo not drawn) | / | -4% | -3%
Cc1ccc(Cc2cnc(NC(=O)/C(C#N)=C/c3ccc(-c4ccccc4[N+](=O)[O-])o3)s2)cc1 | 13% | 10µM* | -1%
O=C1C(=O)N(Cc2ccc(Cl)c(Cl)c2)c2ccccc21 | / | ? | 1%
CCOc1ccc(S(=O)(=O)Nc2ccc(C(=O)N/N=C/c3c(C)nn(-c4ccccc4)c3N3CCCC3)cc2)cc1 | 24% | ? | -4%
Cc1ccc(CCNC(=O)c2ccc(CNS(=O)(=O)c3ccc(F)cc3)cc2)cc1 | / | -5% | 0%
COC(=O)C1=C(C)Nc2nc(SCc3ccccc3)[nH]c(=O)c2C1c1cccs1 (stereo not drawn) | 20% | 25µM* | -1%
CCOC(=O)c1c(NC(=O)C2c3ccccc3Oc3ccccc32)sc2c1CCC(CC)C2 (stereo not drawn) | / | 14% | -1%
CC(=O)C(N=Nc1ccccc1)(Sc1nnc(-c2ccccc2)n1-c1ccccc1)C(=O)Nc1ccccc1 (stereo not drawn) | ? | 25µM* | -1%
O=C(Nc1nc(-c2ccc3ccccc3c2)cs1)C1CCN(S(=O)(=O)c2cccs2)CC1 | 21% | 3.2µM* | -2%
Cc1ccc2nc(-c3ccc(Cl)c(NC(=O)COc4cccc(C)c4C)c3)oc2c1 | / | 9% | -1%
CC(C)(C)NC(=O)NC(=O)COC(=O)CCC1CCCC1 | -31% | / | /
CCC(=O)Nc1sc(Cc2ccccc2)c(C)c1C(N)=O | -75% | / | /
O=C(N/N=C/c1c[nH]c2ccccc12)c1ccccc1 | -8% | / | /
O=C(Cn1c(SCc2cccc(F)c2)nc2ccncc21)Nc1ccc(Cl)cc1F | / | 7% | -20%
Cc1cc(C)nc(Nc2n[nH]c(COc3ccccc3)n2)n1 | -5% | ? | 1%
O=C(Cn1c(=O)n(Cc2nc(-c3ccccc3)no2)c(=O)c2cc3c(cc21)OCO3)Nc1cccc(C(F)(F)F)c1 | / | 5µM* | 1%
O=C1CSC2(C(=O)N(Cc3ccccc3F)c3ccccc32)N1c1ccc(F)cc1 (stereo not drawn) | / | -7% | -7%
COc1cc(NC(=O)CSc2nc3ccccc3cc2Cc2ccccc2)cc(OC)c1 | 6% | 32µM* | 0%
Cc1cccc(NC(=O)/C(C#N)=C/c2ccc(C)o2)c1 | / | 2% | -9%
[N-]=[N+]=CC(=O)CC[C@H](N)C(=O)O | -1% | -4% | 1%
SMILES | NS1 inh | Cruzain noTriton | Cruzain inh Det
CCOC(=O)c1cccc(NC(=O)N2CC(CC)Oc3ccccc32)c1 (stereo not drawn) | / | 9% | -1%
Cc1ccc(N(C(=O)COc2ccccc2C)S(=O)(=O)c2ccc(Cl)cc2)cc1 | / | -22% | -5%
O=c1c2ccccc2nc(SCc2cc([N+](=O)[O-])cc3c2OCOC3)n1-c1ccccc1 | 3% | 13µM* | -2%
CCOC(=O)c1c(NC(=O)c2ccccc2Br)sc2c1CCc1ccccc1-2 | 9% | 16µM* | -6%
O=C(On1c(-c2ccccc2)nc2ccccc2c1=O)c1ccco1 | -171% | ? | 28µM*
Cc1ccc(NC(=O)c2ccc(N/N=C/c3cccc(O)c3)c([N+](=O)[O-])c2)cc1 | 8% | 10µM* | 0%
COc1ccc(/C=N/Nc2nc(NCc3ccco3)nc(Nc3ccc(OC)cc3)n2)cc1 | ? | ? | -7%
Cc1cc(C)c2c(c1)/C(=N/NC(=S)Nc1ccc(F)cc1)CCC2 | -8% | 16µM* | -9%
CCS(=O)(=O)N1CCC(C(=O)NCCC(C)C)CC1 | / | 2% | 1%
Cc1ccc2nc(NC(=O)c3cccs3)sc2c1 | -62% | -8% | 0%
CCOc1cc(/C=C2\N=C(C)OC2=O)cc(Br)c1OCCc1ccccc1 | 12% | ? | -19%
COc1ccc(OC)c(CNC(=O)c2ccc(NC(=O)c3nsc4ccccc34)cc2)c1 | / | ? | 0%
COc1ccc2oc(=O)c(/C(C)=N/Nc3nc(-c4cc(C)ccc4C)cs3)cc2c1 | 14% | 13µM* | -21%
COCCN=C1NN=C(c2cc(C)n(CC3CCCO3)c2C)CS1 (stereo not drawn) | 12% | / | /
COCCNC(=O)c1ccc2c(=O)n(CCc3ccccc3)c(SCC(=O)CC(=O)OC)nc2c1 | / | ? | -9%
COC(=O)CN1C(=O)CSc2ccc(S(=O)(=O)Nc3ccc(F)c(Cl)c3)cc21 | / | 16% | -11%
O=C(Oc1ccc(N(Cc2cccs2)C2=NS(=O)(=O)c3ccccc32)cc1)c1ccccc1Cl | 5% | 10µM* | 1%
C=C1C(=O)C=C2CN(C(=O)c3ccccc3)[C@@](Cc3ccc(OC)cc3)(C(=O)OC)[C@@H]12 | / | 1% | -1%
Cc1ccc(C)c(N2CCN(Cc3csc(C)c3)CC2)c1 | / | -4% | 3%
COc1ccc(CC(=O)NC2CC(=O)N(c3cccc(F)c3)C2)cc1 (stereo not drawn) | / | 4% | 0%
O=C(CCCOc1ccc(Cl)cc1)N1CCCCC1 | -18% | 21% | 2%
O=C(c1ccc(-c2ccc(Cl)cc2)o1)N1CCN(c2ccc([N+](=O)[O-])cc2Cl)CC1 | 28% | 7.9µM* | -4%
C[C@H](CCC(=O)O)[C@H]1CC[C@@H]2[C@H]3CC[C@H]4C[C@@H](O)CC[C@@]4(C)[C@H]3CC[C@]21C | / | 7% | -20%
CC(C)n1c(O)c(/C=C2\C=NN=C2c2ccccc2)sc1=S | 6% | / | /
COc1ccc(C2=C(C)C(=O)N(Cc3ccc(C(=O)Nc4cccc(F)c4)cc3)S2(=O)=O)cc1 | / | ? | -16%
SMILES | NS1 inh | Cruzain noTriton | Cruzain inh Det
COC(=O)CSc1nc2cc(OC)ccc2cc1C#N | -45% | -10% | -3%
O=C(/C=C/c1ccc(N2CCCCC2)c([N+](=O)[O-])c1)c1ccc(S(=O)(=O)N2CCCC2)cc1 | -2% | 32µM* | -6%
COc1ccc(C(=O)CCN2CCN(c3ccccc3F)CC2)cc1 | -34% | / | /
COc1ccc(/C=c2/sc3nc(-c4ccccc4)c(-c4ccccc4)n3c2=O)cc1 | 5% | 6.3µM* | -5%
OC[C@@H]1[C@@H](c2ccc(Cl)cc2)C(c2ccc(F)cc2)=NN1c1ccccc1 | / | 25µM* | 0%
COC(=O)c1c(NC(=O)CSc2nc3ccccc3c(=O)n2-c2ccccc2)sc(C)c1C | 9% | 13µM* | -3%
O=C(NCCc1ccc(Cl)cc1)c1ccc(Cn2c(=O)c3cccn3c3cccnc32)cc1 | / | -13% | 0%
